These results are taken from PubChem BioAssay (EPA / NIEHS).

Where “and” joins values, the source holds several entries; their conditions need not be identical. Equal entries are not always repeated. More than one record can exist for a structure, and the calls need not agree. Calls of active or inactive are those of the source. The calls were made as follows: active = hit-call score of the fitted dose curve at least 0.9, where 1 is the maximum; inactive = score below 0.9.

The nature of assay [1]: APR_HepG2_CellLoss_72hr: Apredica 72-hour HepG2 Assay for Cell Loss (AID 2282915). To be noted: high-content imaging. A digest of the protocol:
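HepG2 cells were exposed for 72 hr to compounds at 0.39–200 uM (ten concentrations, duplicate) in 0.5% v/v final DMSO. Nuclei were stained with Hoechst 33342 after 3.7% formaldehyde fixation, imaged at 20x, and counted; fits bidirectional versus DMSO.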

A short description of assay [2]: APR_HepG2_P-H2AX_72hr: Apredica 72-hour HepG2 Assay for H2AX Phosphorylation (AID 2282916).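 Also: phospho-histone H2A.x immunostain intensity per cell marking DNA damage.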 To be noted: imaging, actives raise or lower the signal. A digest of the protocol: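 Readout: phospho-H2A.x immunofluorescence (FITC secondary) plus Hoechst nuclear stain, high-content imaging at 20x, six fields/well. HepG2, 72 hr compound exposure, 0.39–200 uM, final DMSO 0.5% v/v. Gain or loss fitted relative to DMSO baseline.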

Assay [3] is described as follows: APR_HepG2_P-H2AX_24hr: Apredica 24-hour HepG2 Assay for H2AX Phosphorylation (AID 2282920). The settings on record: high-content imaging, actives raise or lower the signal. A digest of the protocol:
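HepG2, 24 hr, cpd 0.39–200 uM (10 conc, duplicate), DMSO 0.5% v/v final. Fix 3.7% formaldehyde, Triton X-100 permeabilize, anti-phospho-H2A.x 1:200 + Hoechst 2 ug/mL. Imaged, bidirectional fit vs DMSO.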

Assay [4] in a line: APR_HepG2_StressKinase_72hr: Apredica 72-hour HepG2 Assay for Stress Kinase (AID 2282921). To be noted: HepG2 stress kinase (phospho-c-Jun) imaging, actives raise or lower the signal. The procedure, abridged:
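Phospho-c-Jun immunofluorescence measured by high-content imaging at 20x, six fields per well; bidirectional curve fitting against DMSO as baseline. Dosing: 0.39–200 uM, 72 h, 0.5% DMSO final.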

Assay [5] in a line: APR_HepG2_StressKinase_24hr: Apredica 24-hour HepG2 Assay for Stress Kinase (AID 2282922). The settings on record: HepG2 stress kinase (phospho-c-Jun) imaging, actives raise or lower the signal. A digest of the protocol: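 After 24 hr compound treatment (up to 200 uM, final DMSO 0.5% v/v), HepG2 cells are fixed and multiplex-labeled; phospho-c-Jun intensity is captured by high-content fluorescence imaging and analyzed relative to DMSO.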

The nature of assay [6]: APR_HepG2_NuclearSize_72hr: Apredica 72-hour HepG2 Assay for Nuclear Size (AID 2282925). To be noted: high-content imaging, actives raise or lower the signal. The procedure, abridged: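 Compounds (0.39–200 uM, final DMSO 0.5%) were applied to HepG2 for 72 hr. Cells were then formaldehyde-fixed, permeabilized and labelled with Hoechst 33342. Nuclear diameter was quantified from six images per well.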

The nature of assay [7]: ATG_CRE_CIS: Attagene CIS-FACTORIAL HepG2 Assay for human cAMP Responsive Element (CRE) binding protein 3 (AID 2282926). The settings on record: HepG2 CRE cis-reporter, Attagene multiplexed mRNA; actives raise or lower the signal. A digest of the protocol: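 Assay format: transient reporter transfection of HepG2, 24 h treatment, total RNA isolation with DNase I step. Reporter abundance read by fluorescence after PCR and capillary separation; DMSO-normalised gain or loss fitting.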

In assay [8] the target is CCAAT/enhancer-binding protein beta (Homo sapiens) (UniProt P17676). Put plainly: ATG_C_EBP_CIS: Attagene CIS-FACTORIAL HepG2 Assay for human CCAAT/Enhancer Binding Protein (C/EBP) beta (AID 2282927). To be noted: HepG2 Attagene cis-factorial transcription factor reporter; actives raise or lower the signal. The procedure, abridged: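 RT-PCR/capillary electrophoresis fluorescence of reporter mRNA, 24 h post-dose, in HepG2 cells carrying transfected cis-promoter reporter units. Bidirectional curve fitting against DMSO baseline captures gain or loss of signal.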
Chain of CCAAT/enhancer-binding protein beta (Homo sapiens) (P17676 whole entry, looked up): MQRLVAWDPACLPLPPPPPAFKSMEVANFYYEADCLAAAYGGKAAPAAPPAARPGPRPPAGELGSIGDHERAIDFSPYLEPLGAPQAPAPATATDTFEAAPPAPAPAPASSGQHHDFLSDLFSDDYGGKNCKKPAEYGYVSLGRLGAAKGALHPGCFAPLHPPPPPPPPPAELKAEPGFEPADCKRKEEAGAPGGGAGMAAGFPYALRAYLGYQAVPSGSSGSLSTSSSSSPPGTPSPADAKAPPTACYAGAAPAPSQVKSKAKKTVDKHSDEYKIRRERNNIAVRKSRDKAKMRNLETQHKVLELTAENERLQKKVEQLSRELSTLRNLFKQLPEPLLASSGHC

The nature of assay [9]: ATG_DR4_LXR_CIS: Attagene CIS-FACTORIAL HepG2 Assay for human Liver X Receptor (LXR), DR4 submotif (AID 2282929). The settings on record: HepG2 Attagene DR4 cis-reporter, mRNA transcription; actives raise or lower the signal. A digest of the protocol:
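Cells were transfected with multiple reporter transcription units, exposed to chemicals for 24 hours, then lysed for RNA. Reporter mRNA induction was measured by RT-PCR with capillary electrophoresis detection and fitted in both directions relative to DMSO.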

The target of assay [10] is Aryl hydrocarbon receptor (Homo sapiens) (UniProt P35869). Put plainly: ATG_Ahr_CIS: Attagene CIS-FACTORIAL HepG2 Assay for human Aryl Hydrocarbon Receptor (Ahr) (AID 2282930). The settings on record: HepG2 AhR cis-factorial reporter transcription; actives raise or lower the signal. The procedure, abridged: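 HepG2 cells transiently transfected with cis-element-driven multiplexed reporter transcription units; endogenous transcription factor activity measured as reporter mRNA 24 h after dosing. RT-PCR, 6-FAM labelling, HpaI digestion, capillary electrophoresis; bidirectional fitting versus DMSO baseline.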
Chain of Aryl hydrocarbon receptor (Homo sapiens) (P35869 whole entry, looked up): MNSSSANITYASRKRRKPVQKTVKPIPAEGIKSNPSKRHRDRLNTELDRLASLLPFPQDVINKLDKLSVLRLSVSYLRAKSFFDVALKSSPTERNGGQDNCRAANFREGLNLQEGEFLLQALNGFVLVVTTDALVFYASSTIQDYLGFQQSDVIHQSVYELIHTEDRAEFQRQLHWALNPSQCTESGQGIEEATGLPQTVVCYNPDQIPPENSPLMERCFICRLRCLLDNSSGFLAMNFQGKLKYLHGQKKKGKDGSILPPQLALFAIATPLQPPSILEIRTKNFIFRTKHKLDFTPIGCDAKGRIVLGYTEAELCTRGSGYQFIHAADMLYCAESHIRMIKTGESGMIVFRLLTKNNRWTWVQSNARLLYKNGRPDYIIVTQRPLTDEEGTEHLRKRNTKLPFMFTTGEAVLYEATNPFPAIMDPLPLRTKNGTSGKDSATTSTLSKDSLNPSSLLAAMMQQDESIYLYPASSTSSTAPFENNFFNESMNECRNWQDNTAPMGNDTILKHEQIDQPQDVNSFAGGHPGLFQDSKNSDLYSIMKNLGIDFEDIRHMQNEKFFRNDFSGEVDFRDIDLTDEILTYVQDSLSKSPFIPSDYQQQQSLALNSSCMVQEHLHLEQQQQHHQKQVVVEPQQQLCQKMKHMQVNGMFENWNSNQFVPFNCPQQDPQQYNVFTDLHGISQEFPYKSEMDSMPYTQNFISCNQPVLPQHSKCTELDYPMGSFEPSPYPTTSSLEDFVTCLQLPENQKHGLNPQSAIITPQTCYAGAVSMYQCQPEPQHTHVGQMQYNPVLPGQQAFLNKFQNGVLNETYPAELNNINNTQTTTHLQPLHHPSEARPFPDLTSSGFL

Assay [11] can be described thus: ATG_AP_1_CIS: Attagene CIS-FACTORIAL HepG2 Assay for human Activator Protein 1 (AP-1) (AID 2282931). To be noted: HepG2 Attagene cis-factorial AP-1 reporter mRNA; actives raise or lower the signal. A digest of the protocol:
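Endogenous transcription-factor activity in human HepG2 liver cells is read through a cis-promoter reporter transcript, sampled 24 h after dosing. Detection uses RT-PCR with capillary electrophoresis; values come from bidirectional fitting relative to DMSO.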

Assay [12] can be described thus: ATG_AP_2_CIS: Attagene CIS-FACTORIAL HepG2 Assay for human Activator Protein 2 (AP-2) (AID 2282932). The settings on record: HepG2 AP-2 cis-reporter, Attagene transcription factor profiling; actives raise or lower the signal. A digest of the protocol:
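Assay in transfected HepG2 with promoter-regulated reporters, 24 h incubation after dosing. Signal is reporter mRNA fluorescence (RT-PCR, capillary electrophoresis), analysed for both increases and decreases relative to DMSO controls.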

The nature of assay [13]: ATG_BRE_CIS: Attagene CIS-FACTORIAL HepG2 Assay for human Bone Morphogenetic Protein (BMP) Response Element (BRE) (AID 2282933). The settings on record: HepG2 BMP response element reporter, Attagene transcription factor profiling; actives raise or lower the signal. The procedure, abridged:
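HepG2 cells transiently transfected with CIS reporter units (endogenous TF activity, BMP response element), dosed 24 h. Reporter mRNA quantified by RT-PCR, fluorescent labelling and capillary electrophoresis; bidirectional fit vs DMSO baseline.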

Assay [14] addresses Retinoic acid receptor alpha (Homo sapiens) (UniProt P10276). Put plainly: ATG_DR5_RAR_CIS: Attagene CIS-FACTORIAL HepG2 Assay for human Retinoic Acid Receptor Alpha (RARE), DR5 submotif (AID 2282934).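 As to AC50: reporter responds to endogenous RAR alpha beta and gamma in HepG2 not RARA alone.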 The settings on record: HepG2 Attagene cis-factorial RARE DR5 reporter, mRNA; actives raise or lower the signal. The procedure, abridged:
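HepG2 cells transiently transfected with multiplexed reporter units under cis (DR5 RARE) promoters, so endogenous transcription factor activity is measured. After 24 h compound exposure, reporter mRNA is quantified by RT-PCR with fluorescent labelling and capillary electrophoresis; bidirectional fitting versus DMSO.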

Assay [15] can be described thus: APR_HepG2_MitoticArrest_72hr: Apredica 72-hour HepG2 Assay for Mitotic Arrest (AID 2282918). To be noted: high-content imaging, actives raise or lower the signal. A digest of the protocol:
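Read-out is phospho-histone H3 immunofluorescence with Hoechst nuclear segmentation, imaged at 20x. Human HepG2 liver cells received ten concentrations (0.39–200 uM, final DMSO 0.5% v/v) for 72 hr before fixation. Gain or loss of signal was fitted relative to DMSO.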

Assay [16] can be described thus: APR_HepG2_MicrotubuleCSK_72hr: Apredica 72-hour HepG2 Assay for Microtubule CSK Stabilty (AID 2282919). To be noted: HepG2 microtubule cytoskeleton, high-content imaging, actives raise or lower the signal. A digest of the protocol:
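Ten-point dosing (0.39–200 uM, 0.5% DMSO) of HepG2 for 72 hr, with taxol as the cytoskeletal positive control. The cells were formaldehyde-fixed and then stained with alpha-tubulin/Cy5 and Hoechst. Imaging at 20x used a −2 um Z offset for tubulin.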

Assay [17] can be described thus: APR_HepG2_MitoMass_72hr: Apredica 72-hour HepG2 Assay for Mitochondrial Mass (AID 2282924).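 Also: MitoTracker Red CMXRos stain intensity per cell imaged as mitochondrial mass.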 To be noted: high-content imaging, actives raise or lower the signal. A digest of the protocol: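 Steps: treat HepG2 72 hr (0.39–200 uM, duplicate wells); load MitoTracker Red CMXRos, 250 nM, 30 min; fix with 3.7% formaldehyde, permeabilise with 0.5% Triton X-100; capture images, nuclei via Hoechst 33342; fit bidirectionally against DMSO.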

Assay [18] is described as follows: ATG_CMV_CIS: Attagene CIS-FACTORIAL HepG2 Assay for human CMV (Internal Marker) (AID 2282928).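 Also: endpoint acts as a background internal control marker rather than a target.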 To be noted: HepG2 CMV promoter reporter, transcription factor profiling; actives raise or lower the signal. A digest of the protocol:
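Reporter transcripts from transfected HepG2 cells are isolated after 24 h of chemical dosing, reverse-transcribed and amplified. Fragments labeled with 6-FAM are cut with HpaI and quantified by capillary electrophoresis; DMSO defines baseline.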

Chain of Retinoic acid receptor alpha (Homo sapiens) (P10276 whole entry, looked up): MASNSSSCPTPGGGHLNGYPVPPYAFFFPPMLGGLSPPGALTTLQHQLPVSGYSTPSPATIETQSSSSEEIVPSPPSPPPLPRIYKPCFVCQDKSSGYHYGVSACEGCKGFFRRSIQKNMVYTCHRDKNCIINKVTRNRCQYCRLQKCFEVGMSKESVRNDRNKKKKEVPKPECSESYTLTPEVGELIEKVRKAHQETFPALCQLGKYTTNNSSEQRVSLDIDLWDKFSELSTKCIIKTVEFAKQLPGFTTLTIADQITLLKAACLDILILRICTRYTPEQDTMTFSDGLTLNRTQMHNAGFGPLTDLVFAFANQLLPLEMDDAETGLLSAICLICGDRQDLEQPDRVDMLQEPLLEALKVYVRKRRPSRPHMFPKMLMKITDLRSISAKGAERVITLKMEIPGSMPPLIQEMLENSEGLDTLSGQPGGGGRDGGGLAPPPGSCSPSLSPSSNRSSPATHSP

Turning to `O=C(O)c1cccc(C(=O)O)c1`, the compound was called inactive in assay [1], in assay [2], in [3], in assay [4], in assay [5] and in assay [6]. For the same compound, the outcome in assay [7], in assay [8], in [9], in assay [10], in assay [11] and in [12] was inactive. Moreover, the outcome in [13] and in assay [14] was inactive.
With `O=C(Cl)C(F)(F)C(F)(F)C(F)(F)C(=O)Cl`, the call in assay [7], in assay [8], in assay [9], in [10], in [11] and in [12] was inactive. The compound was called inactive in assay [14].
For the compound `O=C(N[C@H](CO)[C@H](O)c1ccc([N+](=O)[O-])cc1)C(Cl)Cl`, the compound was called inactive in [7], in [8], in assay [9], in [10], in assay [11] and in assay [12]. In addition, the call in assay [13] and in assay [14] was inactive.
With `OCc1c[nH]c2ccccc12`, the result in assay [7], in [8], in [9], in assay [12] and in [14] was inactive. For the same compound, the AC50 in assay [9] is 69 µM (active) and 62.6 µM (active) and 49.8 µM (active); in [11] it was 47.2 µM (active) [middle of 5 runs].
Take `Nc1ccn([C@@H]2O[C@H](CO)[C@@H](O)[C@@H]2O)c(=O)n1`: the AC50 was 39.1 nM (active) in assay [1]; 202 nM (active) in [2]; 177 nM (active) in assay [15]; 97.9 nM (active) in assay [3]; 39.4 nM (active) in [6]. The compound was called inactive in assay [16], in assay [4], in [5], in assay [17], in assay [7] and in assay [8]. Moreover, the outcome in assay [9], in assay [10], in [11], in assay [12] and in assay [14] was inactive.
In the case of `FC(F)(F)COC(OCC(F)(F)F)OCC(F)(F)F`, the compound was classed as inactive in [7], in [8], in assay [18], in [9], in assay [10] and in assay [11]. Further, the compound was classed as inactive in assay [12] and in [14].
For `O=C(O)CO`, the compound was classed as inactive in [7], in [8], in assay [18], in [9], in [10] and in [11]. For the same compound, the compound was called inactive in assay [12], in assay [13] and in assay [14].
With `FC(F)(F)C(F)(F)C(F)(F)C(F)(F)C(F)(F)C(F)(F)I`, the outcome in assay [7], in assay [8], in [9], in assay [10], in assay [11] and in assay [12] was inactive. Moreover, the compound was classed as inactive in assay [13] and in assay [14]. In addition, the concentration at half-maximal activity (AC50) in assay [14] is 103000 nM (active).
